Molecules are shown by their SMILES. Screen size: about 340,000 compounds; about 2,800 (0.82%) were called active.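 The calls were made as follows: active = B-score under library mean minus 4 SD, starting fluorescence ratio at most library mean plus 5 SD; inactive = the rest.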 The full list was thinned out, with actives kept by preference.

This experiment deals with Potassium channel subfamily K member 3 (Homo sapiens) (UniProt O14649). Kind of experiment: blockers of TASK1 two-pore potassium channel – CHO cells, FluxOR thallium flux, B-score, primary screen (AID 602410).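 As to B-score: more negative B-score means stronger inhibition of thallium flux through KCNK3.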 As to conditions: CHO-KCNK3 thallium flux, FluxOR fluorescence, at 10 µM; stronger effect = lower value.
Potassium channel subfamily K member 3 (Homo sapiens), sequence (O14649 whole entry, looked up): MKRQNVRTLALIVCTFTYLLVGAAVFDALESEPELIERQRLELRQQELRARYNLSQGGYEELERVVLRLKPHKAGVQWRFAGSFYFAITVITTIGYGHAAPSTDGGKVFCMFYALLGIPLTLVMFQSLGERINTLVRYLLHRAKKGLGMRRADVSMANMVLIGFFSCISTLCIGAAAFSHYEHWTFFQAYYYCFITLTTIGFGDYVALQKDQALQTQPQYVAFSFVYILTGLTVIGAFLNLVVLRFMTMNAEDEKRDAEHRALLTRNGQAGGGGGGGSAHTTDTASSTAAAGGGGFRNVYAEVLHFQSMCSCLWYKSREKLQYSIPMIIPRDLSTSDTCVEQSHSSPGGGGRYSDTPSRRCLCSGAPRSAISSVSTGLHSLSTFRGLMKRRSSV
As for `Cc1ccc(NC(=O)Nc2cc(-c3ccccc3)nn2C)cc1Cl`, the B-score result is “inactive”.

`CCCc1cc(C(=O)N2CCCC(CO)(CCCc3ccccc3)C2)n(C)n1` (stereo not given): the B-score was -9.3 (active).

In the case of `CSc1nccc(NC(=O)c2ccc(C(C)(C)C)cc2)n1`, the B-score was -10.4 (active).

As to `COc1ccc(-c2cc(C(=O)N3CCN(Cc4ccc5c(c4)OCO5)CC3)on2)cc1OC`, the B-score entry was “inactive”.

With `COc1ccc(C2NCCCC2c2ccccc2)cc1` (stereo not given), the B-score entry is “inactive”.

Take `CCc1nnc(NC(=O)c2cccc(S(=O)(=O)N(C)c3ccc(OC)cc3)c2)s1`: the B-score result is “inactive”.

For the compound `Cc1ccc(NC(=O)c2sc3nc(N)c(C#N)cc3c2N)cc1`, the B-score entry was “inactive”.

Regarding `O=C(CC1CCCCC1)Nc1c2c(nn1-c1ccc(F)cc1)CS(=O)(=O)C2`, the B-score result was “inactive”.

For the compound `CC(=O)C1=C(C)NC(C)=C(C(C)=O)C1c1cn(-c2ccccc2)nc1-c1cccs1`, the B-score result is “inactive”.

As for `COc1cc(/C=C(\C#N)c2nc3ccccc3[nH]2)ccc1O`, the B-score was -8.85 (active).

Consider `COC(=O)c1cccc(-n2[nH]nnc2=S)c1`, for which the B-score result was “inactive”.

Take `COc1cccc(/C=N/Nc2cc(C)nc(-c3ccccc3O)n2)c1O`: the B-score is -11.6 (active).

On to `COc1cccc(NC(=O)CN(C)C(=O)/C=C/c2cn(-c3ccccc3)nc2-c2cccs2)c1`, for which the B-score is -10.7 (active).

In the case of `O=C(c1cc2ccccc2o1)N1CCN(c2cccc(C(F)(F)F)c2)CC1`, the B-score entry was “inactive”.

In the case of `Oc1ccc(-c2nc3ccccc3nc2-c2ccc(O)cc2O)c(O)c1`, the B-score entry was “inactive”.

Regarding `Cc1nn(CC(=O)Nc2nc3ccccc3s2)c(C)c1[N+](=O)[O-]`, the B-score is -10.5 (active).

`O=[N+]([O-])c1ccc2c(c1)Nc1nc3ccccc3nc1N2`: the B-score result is “inactive”.

On to `CCCCCOc1ccc(/C=C/C(=O)NCCc2nc3ccccc3[nH]2)cc1OC`, for which the B-score result was “inactive”.

Turning to `Cc1cccc(C)c1N1CCN(S(=O)(=O)N2CCCCC2)CC1`, the B-score was -11.9 (active).

`COc1cc(NC(=O)c2cccs2)ccc1NC(=O)c1ccccc1Cl`: the B-score result is “inactive”.

With `Cc1cc(Br)ccc1NC(=O)c1sc2ncn(CC(=O)N3CCN(c4ccccn4)CC3)c(=O)c2c1C`, the B-score entry is “inactive”.

Turning to `Cc1ccc2nc(COc3ccc(N(C)S(=O)(=O)c4ccccc4)cc3)cc(=O)n2c1`, the B-score result is “inactive”.

Turning to `Fc1cc(Br)ccc1NC(=S)Nc1cccnc1`, the B-score result was “inactive”.

For `CCOc1ccc(C(C)=O)cc1COC(=O)c1cnc(Cl)c(Cl)c1`, the B-score entry was “inactive”.

In the case of `COc1ccc(CC(=O)NCc2nnc(SCC(=O)Nc3nccs3)n2C)cc1`, the B-score entry was “inactive”.

Regarding `COc1ccccc1N1CCN(/N=C/c2ccc(O)cc2O)CC1`, the B-score result is “inactive”.

Regarding `COc1ccc(Nc2ncnc3sc(C)cc23)cc1`, the B-score entry is “inactive”.

With `CCc1ccc2nc3sc(C(=O)Nc4nnc(CC)s4)c(N)c3cc2c1`, the B-score is -9.98 (active).

Turning to `COc1ccccc1NC(=O)CCC(=O)N1CC(C)Oc2ccc(C)cc21` (stereo not given), the B-score entry is “inactive”.

As for `N#Cc1c(NC(=O)CCCN2C(=O)c3ccccc3C2=O)oc(-c2ccccc2)c1-c1ccccc1`, the B-score entry is “inactive”.

For `Cc1nc(N2CCN(c3ccccn3)CC2)c2c(C)c(C(=O)Nc3ccc(F)cc3)sc2n1`, the B-score was -13 (active).

With `O=C(CCl)Nc1ccc(Sc2ccc(NC(=O)CCl)cc2)cc1`, the B-score result was “inactive”.

As to `O=C(NC1=CC(=O)c2ccccc2C1=O)c1ccccc1`, the B-score entry was “inactive”.

Take `CCOC(=O)c1cccc(NC(=O)C2CCN(c3ncnc4c3nc3n4CCCCC3)CC2)c1`: the B-score result was “inactive”.

Turning to `Cc1ccc(NC(=O)CCC(=O)N2CCC(c3ccccc3)=N2)cc1S(=O)(=O)N1CCCCC1`, the B-score result is “inactive”.

In the case of `COc1cc(/C=N/N2CCN(c3ccccc3)CC2)ccc1OC(C)=O`, the B-score entry was “inactive”.

Regarding `C=CCSc1nc(Cc2ccc(Cl)cc2)nc2ccccc12`, the B-score result was “inactive”.

As for `Cc1cc(C)nc(NNC2=CC(=O)CC(C)(C)C2)n1`, the B-score result was “inactive”.

Regarding `Cc1ccccc1-c1nc(CS(=O)(=O)CC(=O)NC(C)c2ccccc2)c(C)o1` (stereo not given), the B-score result was “inactive”.

Consider `Cc1ccc(S(=O)(=O)N(CC(O)CN2C(=O)NC(C)(C)C2=O)c2cccc([N+](=O)[O-])c2)cc1` (stereo not given), for which the B-score result was “inactive”.

Consider `COc1cccc(NC(=O)CN(C)C(=O)/C=C/c2cc(OC)ccc2OC)c1`, for which the B-score result is “inactive”.

On to `Cc1cccc2cc(CN(Cc3nnnn3Cc3ccccc3)C3CCCC3)c(=O)[nH]c12`, for which the B-score was -10.8 (active).

With `CN(CCNC(=O)c1cc2c(-c3ccccc3F)nn(C)c2s1)C1CCCCC1`, the B-score entry is “inactive”.

With `NS(=O)(=O)c1ccc(NC(=O)/C=C/c2ccccc2Cl)cc1`, the B-score entry is “inactive”.

Regarding `Clc1ccc(CSc2nnc(/C=C/c3ccccc3)o2)c(Cl)c1`, the B-score entry is “inactive”.

On to `Cc1cccc(C(=O)OC(C)CN2CCN(C)CC2)c1` (stereo not given), for which the B-score result is “inactive”.

In the case of `CCc1ccccc1NC(=O)NCCN1CCCCC1`, the B-score result is “inactive”.

On to `COc1ccc(NC(=O)c2cc3nc(-c4ccccc4)cc(C)n3n2)cc1OC`, for which the B-score result was “inactive”.

For `COc1cc(Cl)c(S(=O)(=O)N2CCN(Cc3ccc4c(c3)OCO4)CC2)cc1Cl`, the B-score is -11.5 (active).

On to `CCCN1Cc2cccc(C(=O)Nc3ccc(S(=O)(=O)N4CCCCCC4)cc3)c2C1=O`, for which the B-score entry is “inactive”.

Turning to `Cc1cccc(-c2c(NC(=O)c3ccco3)oc3ccc(Cl)cc3c2=O)c1`, the B-score result is “inactive”.

Take `COc1ccc(C(=O)c2c3ccc([N+](=O)[O-])cc3[n+]([O-])n2CCCN)cc1`: the B-score entry is “inactive”.

Turning to `CN(CC(=O)Nc1ccc(F)cc1)CC(=O)Nc1ccc(Cl)c(S(=O)(=O)N2CCOCC2)c1`, the B-score entry was “inactive”.

Regarding `O=C(NCCc1ccccc1)c1ccc2c(c1)N(Cc1ccccc1)CCS2`, the B-score was -11.6 (active).

Regarding `O=C(NNS(=O)(=O)c1ccccc1C(F)(F)F)c1cc2ncc(C(F)(F)F)cc2s1`, the B-score result was “inactive”.

Take `Cc1cc(C)cc(NC(=O)C2CCCN(S(=O)(=O)c3ccc4[nH]c(=O)ccc4c3)C2)c1` (stereo not given): the B-score result is “inactive”.

In the case of `CC1COc2ccccc2N1C(=O)c1cccnc1Cl` (stereo not given), the B-score entry was “inactive”.

For the compound `Cc1c(S(=O)(=O)NC(C)c2ccccc2)c(=O)n(C)c(=O)n1C` (stereo not given), the B-score result was “inactive”.

For `COc1ccccc1-n1c(=S)[nH]c2c(sc(=S)n2-c2ccc(C)cc2C)c1=O`, the B-score entry was “inactive”.

Turning to `Cc1ccc(C)c(C(=O)COC(=O)Cn2[nH]c(=O)c3ccccc3c2=O)c1`, the B-score is -9.1 (active).

In the case of `COc1cccc(CNc2nc(C(F)(F)F)nc3ccccc23)c1`, the B-score was -9.39 (active).

Take `COCCNC(=O)Cn1cc(C(=O)c2cccs2)c2ccccc21`: the B-score entry was “inactive”.

On to `COc1ccccc1NC(=O)Nc1nc(CC(=O)Nc2ccccc2F)cs1`, for which the B-score entry is “inactive”.

`CCOc1c(Br)cc(/C=C2\C(=O)N(CCC#N)N=C2C)cc1OC`: the B-score entry was “inactive”.

Consider `Cc1cccc(C2c3c(n(C)c(=O)n(C)c3=O)N=C3c4ccccc4C(=O)C32)c1` (stereo not given), for which the B-score entry was “inactive”.

On to `COc1ccc(NC(=O)c2sc3nc(C)nc(N4CCN(c5ccccn5)CC4)c3c2C)c(OC)c1`, for which the B-score entry is “inactive”.

On to `Cn1c(SCC(=O)N2CCCC2)nnc1-c1cccs1`, for which the B-score result was “inactive”.

As for `COc1cc(CNCc2ccc(OC)c3ccccc23)cc(OC)c1OC`, the B-score entry was “inactive”.

Regarding `CSc1cccc(NC(=S)N(Cc2ccccc2)Cc2ccccn2)c1`, the B-score result was “inactive”.

Turning to `COc1ccccc1CNC(=O)COc1ccc(C)nc1[N+](=O)[O-]`, the B-score entry was “inactive”.

These data come from PubChem BioAssay AID602410 (Johns Hopkins Ion Channel Center, 2012).
